Efa HMGR inh: inhibitors of class II HMG-CoA reductase from Enterococcus faecalis; inhibition, % at 10 µM; purified E. faecalis HMGR, NADPH absorbance 340 nm kinetic; 190,000 tested, 0.41% active;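 active = inhibition above a set limit, the median over all tested compounds plus 3 SD, cut at about 9.5% in these data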;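 note: enzyme runs in reverse so mevalonate oxidation gives rising NADPH absorbance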
Avidin fluor: avidin bead compound fluorescence profile. 220,000 tested, 0.38% active. Avidin beads, compound fluorescence 488/530 nm, flow cytometry; active compounds read high. fluorescence (KMESF) at 10 µM; in the data active = fluorescence above about 47
GSH bead fluor: compound fluoresces at 488/530 nm on GSH beads. GSH beads flow cytometry, compound fluorescence 488/530 nm; active compounds read high. fluorescence (KMESF) at 10 µM. 190,000 tested, 0.25% active. AID 1776; in the data active = fluorescence above about 89;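 note: glutathione beads carrying GST-tagged Bcl family fusion proteins plus one bare bead set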
PGE2 EP2 inh: inhibitors of human EP2 prostaglandin E2 receptor; AID 1422; inhibition, % at 25 µM; C6 glioma cells expressing human EP2, cAMP TR-FRET; cells stimulated with saturating PGE2; 260,000 tested, 0.52% active;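 active = percent inhibition above 40 after rounding to a whole number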;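 note: rat C6 glioma host cells with rolipram phosphodiesterase inhibitor present; the protocol text gives 20 µM as final concentration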
Target sequence (P43116 whole entry, looked up): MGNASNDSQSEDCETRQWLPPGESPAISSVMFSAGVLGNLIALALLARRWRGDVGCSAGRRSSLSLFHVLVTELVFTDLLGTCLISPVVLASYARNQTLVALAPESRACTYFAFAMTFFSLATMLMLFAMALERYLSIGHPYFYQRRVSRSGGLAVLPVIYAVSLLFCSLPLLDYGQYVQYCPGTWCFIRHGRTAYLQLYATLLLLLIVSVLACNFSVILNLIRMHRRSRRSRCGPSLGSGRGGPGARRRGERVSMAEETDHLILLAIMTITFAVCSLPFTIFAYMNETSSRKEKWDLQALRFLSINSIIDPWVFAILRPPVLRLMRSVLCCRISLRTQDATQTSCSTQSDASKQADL
EP2 modulator: modulators of human EP2 prostaglandin E2 receptor. EP2-expressing cells, cAMP HTRF FRET, PGE2 co-stimulation. AID 940. P43116. 260,000 tested, 0.83% active. induction, % at 25 µM;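 active = compounds whose cAMP rise, as percent of the full-agonist control response, exceeds 60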;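 note: rat C6 glioma line stably carrying human EP2 under a CMV promoter; the protocol text gives 20 µM as final concentration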
Each line names hits and unclear results; the compound was inactive in the other large screens; ! = not confirmed by another sample. In the library only some 2.1% were active in any assay of this set; here they are far more common.

COc1ccc2cc(C#N)c(SCC(=O)N3CC(=O)Nc4ccccc43)nc2c1	EP2 modulator 73! (no result: Efa HMGR inh, GSH bead fluor)
O=C1/C(=C/c2ccncc2)SC(=S)N1Nc1ccccc1	PGE2 EP2 inh 64 (no result: Efa HMGR inh, GSH bead fluor)
COc1ccccc1NC(=S)N(CCN1CCOCC1)Cc1ccccc1F	none
Cc1ccc(Cl)cc1NC(=O)COC(=O)CC1CC2CCC1C2 (stereo unspecified)	GSH bead fluor 262
COCCNC(=O)Cn1nc(C)n2c(cc3oc(C)cc32)c1=O	none (no result: Efa HMGR inh, Avidin fluor, GSH bead fluor)
CC(=O)NCC1COc2ccccc2O1 (stereo unspecified)	PGE2 EP2 inh 54! (no result: Efa HMGR inh, GSH bead fluor)
Cc1ccc[n+](-c2nc3ccccc3nc2C(=C=[N-])C#N)c1	Avidin fluor 61!
Cc1cc(NC(=O)c2ccc(C)s2)n(-c2nc3ccccc3[nH]2)n1	EP2 modulator 63
CC1=C(C(=O)Nc2ccccc2)C(c2c(O)ccc3ccccc23)NC(=S)N1 (stereo unspecified)	none (no result: Efa HMGR inh, Avidin fluor, GSH bead fluor)
CCN(CC)CC[n+]1ccc2c(C)c3[nH]c4ccc(O)cc4c3c(C)c2c1	PGE2 EP2 inh 44 (no result: Efa HMGR inh, Avidin fluor, GSH bead fluor)
COc1ccccc1-c1cc(C(F)(F)F)nc(S(=O)(=O)CCCC(=O)N2CCOCC2)n1	none
CCC(=O)Nc1cc(-c2nn(CC(=O)N3CCCCC3)c(=O)c3ccccc23)ccc1N1CCOCC1	Avidin fluor 143
O=[N+]([O-])c1ccc(/C=N/Nc2nc(N3CCOCC3)nc(N3CCOCC3)n2)cc1	none
COc1ccc(C2(C(F)(F)F)NC(=O)N(C)C(=O)N2C)cc1 (stereo unspecified)	none
C/C(=N\[N-]C(=[SH+])SCc1ccccc1)c1ccccn1.[Cl][Cu]	PGE2 EP2 inh 88 (no result: Efa HMGR inh, Avidin fluor, GSH bead fluor)
COc1ccccc1N1CCN(CC(O)c2ccc3c(c2)CC(C)O3)CC1 (stereo unspecified)	none (no result: Efa HMGR inh, Avidin fluor, GSH bead fluor)
Cc1ccc(CS(=O)(=O)c2ccc(C(=O)N3CCCCC3)cc2[N+](=O)[O-])cc1	none
O=C(O)C(Cc1ccccc1)N1C(=O)CCC1=O (stereo unspecified)	none
Cc1cc(C)cc(N(CC(=O)NCCSCc2ccccc2)S(C)(=O)=O)c1	Avidin fluor 77
COc1cc2cc(CN(C(=O)Nc3cccc(Cl)c3)C3CCCC3)c(=O)[nH]c2cc1OC	none (no result: Efa HMGR inh, Avidin fluor, GSH bead fluor)
Cc1ccc(S(=O)(=O)Nc2ccc(O)c(Sc3ncn[nH]3)c2)cc1	none
CN1CCN(C(CNS(=O)(=O)c2ccc(F)cc2)c2cccnc2)CC1 (stereo unspecified)	none
CC1=NOC(=O)/C1=C\c1ccc(-c2ccc(Br)cc2C(=O)O)o1	none
CCC(=O)n1nc(-c2ccco2)nc1N	none
O=C(CSc1nc(-c2ccco2)cc(C(F)(F)F)n1)Nc1ccccc1F	none (no result: Efa HMGR inh, Avidin fluor, GSH bead fluor)
CCN1CCN(c2ccc(NC(=O)COc3ccc(OC)cc3)cc2Cl)CC1	none (no result: Efa HMGR inh, Avidin fluor, GSH bead fluor)
Cc1sc2ncn(CC(=O)NCCCC(=O)N3CCN(c4ccccn4)CC3)c(=O)c2c1C	none
O=C(c1ccco1)N1CCCC(c2ncncc2-c2ccncc2)C1 (stereo unspecified)	none (no result: Efa HMGR inh, Avidin fluor, GSH bead fluor, PGE2 EP2 inh)
CC(C)(C)Nc1cccccc1=O	Avidin fluor 66
Cc1cccc(S(=O)(=O)N2CCC(CO)(Cc3ccccc3)CC2)c1	none
Cc1ccc(C(C(=O)NC(C)(C)C)N(Cc2ccc3c(c2)OCO3)C(=O)c2ccc(CN3CCOCC3)o2)o1 (stereo unspecified)	Efa HMGR inh 14.5
CC(C)c1ccc(S(=O)(=O)/N=C2/C=C(Sc3ncn[nH]3)C(=O)c3ccccc32)cc1	PGE2 EP2 inh 122
CCOC(=O)c1oc2ccccc2c1NC(=O)c1cccc(OC)c1	EP2 modulator 63
Cc1ccccc1S(=O)(=O)Nc1nc2ccccc2nc1N1CCOCC1	PGE2 EP2 inh 40
Cc1[nH]c(=O)[nH]c(=O)c1Cc1cccc2ccccc12	none
O=S(=O)(O)[C@@H](CO)c1ccccc1 (tested in a mixture with another compound)	PGE2 EP2 inh 49 (no result: Efa HMGR inh, Avidin fluor, GSH bead fluor)
Cc1noc(C)c1C(=O)NC1CCCc2ccccc21 (stereo unspecified)	none
c1ccc(CSc2ccc(-c3cccs3)nn2)cc1	none
O=[N+]([O-])c1ccc(Cl)c(/C=N/Nc2nc(N3CCOCC3)nc(N3CCOCC3)n2)c1	Avidin fluor 354
CCN(CC)C(=S)NCCc1ccccc1	Efa HMGR inh 12
O=C1c2cccc3c([N+](=O)[O-])ccc(c23)C(=O)N1c1nccs1	PGE2 EP2 inh 55
CCOc1ccc(S(=O)(=O)Nc2nc3ccccc3nc2N2CCN(C)CC2)cc1	none
CCOc1cc2oc(=O)c3c(c2cc1Cl)CCC3	Avidin fluor 74
COc1ccc2cc1Oc1ccc(cc1)C[C@H]1c3c(cc4c(c3Oc3cc5c(cc3OC)CCN(C)[C@@H]5C2)OCO4)CCN1C	none (no result: Efa HMGR inh, GSH bead fluor)
CC(=O)NC(Cc1cccc(F)c1)C(=O)NC1CCN(c2ncccc2[N+](=O)[O-])CC1 (stereo unspecified)	Efa HMGR inh 15.5
O=C1c2ccccc2C(=O)N1C1(C(=O)NC2(C(=O)O)CCCC2)CCCC1	PGE2 EP2 inh 42 (no result: Efa HMGR inh, Avidin fluor, GSH bead fluor)

Screening results: PubChem, several laboratories
